Source: PubChem
ELG1 genotoxic: induces genotoxicity in HEK293T cells with luciferase-tagged ELG1 | HEK293T ELG1-luciferase reporter, luminescence, 16 h | AID 504466 | 1.3% of 330,000 active | Potency, µM (titrated, usually from 46 µM), inactives show at the top dose activity change, positive = activation, actives largely listed as activators; further: % of control where 0% means no effect; nearly all actives have a fitted effect of over 60% in size
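DMSO vehicle served as control against compound-treated ELG1-luciferase HEK293T cells; exposure lasted 16 hr at 37 °C and 5% CO2, followed by ONE-Glo luminescence detection after 30 min.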
Rab9 prom act: activates the Rab9 promoter; 2.8% of 320,000 active; Potency, µM (doses to about 9.22 µM), for inactives: at the top dose activation, negative = inhibition, usual class: activators; AID 485297; Huh7 Rab9 promoter-luciferase reporter, luminescence, 24 h; further: % of control where 0% means no effect; nearly all actives have a fitted effect of over 60% in size
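Quantitative HTS format; Huh7 Rab9-luciferase reporter cells (1500/well) receive compound 2 h post-plating, incubate 24 h at 37 °C, then get luciferase reagent for 10 min before luminescence reading.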
FLuc modulator: firefly luciferase modulation, counter-screen for miR-21 project | purified FLuc, Km substrates, luminescence inhibition | Potency, µM (doses to about 57.5 µM), for inactives: at the highest dose activity change, negative = inhibition, hits mostly inhibitors | 6.9% of 360,000 active | AID 588342;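 further: plate controls were vehicle for no effect and reference inhibitor for full effect; nearly all actives have a fitted effect of over 55% in size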
Target sequence (P08659 whole entry, looked up): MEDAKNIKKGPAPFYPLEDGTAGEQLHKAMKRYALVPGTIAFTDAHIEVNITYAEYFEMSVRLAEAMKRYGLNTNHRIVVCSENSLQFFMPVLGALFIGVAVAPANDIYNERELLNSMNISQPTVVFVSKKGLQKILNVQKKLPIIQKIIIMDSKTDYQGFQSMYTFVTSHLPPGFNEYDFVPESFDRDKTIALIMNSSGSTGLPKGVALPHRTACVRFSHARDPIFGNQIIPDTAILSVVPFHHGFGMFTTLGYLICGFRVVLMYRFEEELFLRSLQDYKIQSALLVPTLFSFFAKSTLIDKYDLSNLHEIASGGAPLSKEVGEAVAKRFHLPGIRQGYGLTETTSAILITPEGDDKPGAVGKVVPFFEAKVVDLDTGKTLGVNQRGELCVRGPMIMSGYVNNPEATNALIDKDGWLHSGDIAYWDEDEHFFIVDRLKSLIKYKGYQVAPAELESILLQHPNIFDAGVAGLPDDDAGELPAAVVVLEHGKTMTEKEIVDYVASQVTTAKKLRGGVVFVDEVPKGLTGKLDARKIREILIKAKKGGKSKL
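Purified P. pyralis luciferase, 10 nM final, with Km-level 10 uM D-luciferin and 10 uM ATP in 50 mM Tris acetate pH 7.5, 10 mM Mg acetate, 0.01% Tween-20, 0.05% BSA; 6-point qHTS titration about 60 µM downward; luminescence read.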
ELG1 repair inh: inhibitors of ELG1-dependent DNA repair in HEK293T cells. Potency, µM (titrated, usually from 46.1 µM), without a hit: top-dose activity change, negative = inhibition, hits mostly inhibitors. HEK293T ELG1-luciferase reporter, luminescence, 16 h; DNA damage induced by 5-fluorouridine. AID 504467. 2.3% of 330,000 active; further: on the % scale 0 is the no-effect control and ±100 the full control effect; nearly all actives have a fitted effect of over 55% in size
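Luminescence from the luciferase reporter, measured 30 min after ONE-Glo reagent at room temperature, was the read-out. Beforehand, 2,000 cells per well were exposed for 16 hr at 37 °C to 5-fluorouridine together with compound or vehicle.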
NPC1 prom act: NPC1 promoter activation; AID 485313; Huh7 NPC1 promoter luciferase reporter, 24 h; Potency, µM (series often up to 9.22 µM), inactives show top-dose activation, hits mostly activators; 2.4% of 320,000 active; further: % of control where 0% means no effect; nearly all actives have a fitted effect of over 60% in size
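Stable NPC1-promoter luciferase Huh7 line; cpd (DMSO) 24 h, 37 °C, 5% CO2; Amplite luciferase reagent 10 min RT; luminescence readout. qHTS format.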
SMN2 splice up: SMN2 splice variant enhancement | 2.8% of 210,000 active | AID 1458 | Potency, µM (doses to about 46.1 µM), without a hit: top-dose activity change, positive = activation, usual class: activators | HEK293 SMN2-luciferase splicing reporter, luminescence, 30-36 h; further: % of control where 0% means no effect; nearly all actives have a fitted effect of over 55% in size
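HEK293 cells carry an SMN2 minigene-luciferase reporter in which exon 7 inclusion puts luciferase in frame. Cells were seeded at 2000 cells/well, attached for 10-12 hours, then exposed to compounds for 30-36 hours at 37C before ONE-Glo luminescence.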
Starred values were filed as active, the others as inactive; ? = inconclusive; / = no result shown; [ ] = dose if it differs, or a comment. A selection: hits, their analogues and other compounds. The true share with any hit is near 9.4%. The call rests on the fitted dose curve; in most records, active means well fitted curve in the direction sought with a large enough effect; inconclusive means small, poorly fitted or top-dose-only effect, or another doubt; inactive means no such curve, though single readings can be large; an effect the other way counts as inactive or inconclusive. Potency means the concentration at half of the fitted maximal effect.

SMILES | ELG1 genotoxic | Rab9 prom act | FLuc modulator | ELG1 repair inh | NPC1 prom act | SMN2 splice up
Cc1ccc(Cn2ccc(-c3cnc(-c4ccccc4)s3)n2)cc1 | ? | ? | 11µM* | ? | ? | -43%
COc1ccc(-n2nc(C(=O)NCC(=O)N3CCN(c4ccc(F)cc4)CC3)c3ccccc3c2=O)c(OC)c1 | 13% | 22% | 1.7µM* | ? | 17% | /
N#Cc1ccccc1NC(=O)COc1ccccc1C(=O)Nc1ccccc1 | -3% | / | / | 21µM* | / | /
COc1ccccc1NC(=O)C(=O)c1cn(CC(=O)N2CCCC2)c2ccccc12 | 13% | ? | 4.8µM* | ? | ? | /
COCc1cc(C)nc2sc(C(=O)Nc3ccccc3O)c(N)c12 | / | / | -1% | / | / | -11%
COc1cccc(OCc2ccc(Cl)cc2)c1C#N | ? | 0.56µM* | 0.54µM* | ? | 0.71µM* | /
Nc1c(-c2cccc(Cl)c2)cnc2c(-c3ccccc3)cnn12 | ? | ? | 4.3µM* | ? | 1.3µM* | /
COc1ccc(N2CCN(CCCNC(=O)c3cnn(-c4ccc(C)cc4)c3-n3cccc3)CC2)cc1 | / | / | 5% | / | / | /
COc1ccc(OC)c(S(=O)(=O)N2Cc3ccccc3CC2C(=O)Nc2ccc(C(C)=O)cc2)c1 (stereo not drawn) | / | / | -4% | / | / | 8%
COc1ccccc1CNS(=O)(=O)c1ccc(F)c(C(=O)Nc2cc(Cl)ccc2OC)c1 | / | / | -3% | / | / | /
COC(=O)C(C(=O)OC)[C@@H]1O[C@@]23COC=C[C@]2(C)[C@H]3c2ccccc21 | / | / | / | / | / | -4%
CCOc1ccc(-c2cc(CCCC(=O)Nc3cc(OC)ccc3OC)no2)cc1 | -9% | -4% | 6µM* | -29% | -4% | -17%
COc1ccc(CCNC(=S)N2CCC(C(=O)c3ccc(F)cc3)CC2)cc1OC | -8% | -24% | -5% | 9.2µM* | -18% | -65%
COc1ccc(NC(=O)CN2C(=O)COc3ccc(S(=O)(=O)Nc4ccccc4)cc32)cc1 | / | / | -3% | / | / | /
O=C(CSc1ncccc1C(=O)O)c1ccc2ccccc2c1 | 5% | ? | 9.5µM* | ? | ? | ?
CCOC(=O)c1c(C)[nH]c(N=Nc2ccccc2C)c1C | 23µM* | ? | 15µM* | ? | 28% | 19%
COc1ccc(Cl)cc1N1C(=O)/C(=C\c2sccc2C)N=C1SCC(=O)NC1CC1 | -2% | -4% | 3% | 16µM* | 7% | -10%
CC1(C)Oc2ccc3ccc(=O)oc3c2-c2cn[nH]c21 | ? | -4% | 2% | ? | -2% | 14µM*
COc1ccc(NC(=O)CSc2nnnn2C)cc1 | 0% | -4% | 1% | ? | -1% | /
CCOc1ccc2nc(NC(=O)CN3CCN(C)CC3)sc2c1 | 14% | 10% | ? | ? | 6% | 23%
Cc1cc(Nc2ccccc2O)nc(C)n1 | / | / | -7% | / | / | /
COc1ccc(-c2[nH]c(-c3cccc(OC)c3)nc2SCC(=O)Nc2ccc3c(c2)OCO3)cc1 | / | / | -9% | / | / | 1%
CCOc1ccc(NC(=O)CSc2nccn2-c2cccc(C)c2C)cc1 | / | / | -3% | / | / | /
COc1ccc(CCNC(=O)c2c[nH]n3c(=O)c(Cc4ccccc4Cl)c(C)nc23)cc1OC | / | / | -15% | / | / | /
CCOc1ccc(-c2cc(CCCC(=O)NCCc3ccc(OC)c(OC)c3OC)no2)cc1 | -3% | -11% | ? | -18% | 1% | -25%
SMILES | ELG1 genotoxic | Rab9 prom act | FLuc modulator | ELG1 repair inh | NPC1 prom act | SMN2 splice up
CC(=O)Nc1cccc(-c2nc3ccccc3[nH]2)c1 | 4% | 23% | ? | ? | 6% | -34%
COc1ccc(Cl)cc1NC(=O)c1cc(C)nc2c1c(C)nn2-c1ccccc1 | / | / | -4% | / | / | /
Clc1ccccc1/C=C/c1nc(-c2cccnc2)no1 | ? | 0.63µM* | 1.7µM* | ? | 1.3µM* | /
Nc1nc(N)nc(COc2ccccc2)n1 | ? | 4.5µM* | ? | ? | ? | 11µM*
CC(C)(C)OC(=O)NCCCC[C@H](NC(=O)c1[nH]cnc1C(=O)Nc1ccc(CNC(=O)OC(C)(C)C)cc1)C(=O)OC(C)(C)C | -10% | -10% | 0% | ? | -13% | /
CC1Cc2cc(S(=O)(=O)N(C)c3ccc(Br)cc3)ccc2N1C(=O)C1CC1 (stereo not drawn) | / | / | 1% | / | / | /
O=c1c(S(=O)(=O)c2ccccc2)cn(Cc2ccc(F)cc2)c2cc(N3CCCC3)c(F)cc12 | / | / | -2% | / | / | /
CC(C)(C)c1ccc(OCC2CO2)cc1 (stereo not drawn) | / | / | / | / | / | -1%
Cc1cccnc1NC(=O)c1cc2ccccc2oc1=O | 2.1µM* | 1µM* | 0.6µM* | ? | 1.8µM* | 20µM*
Cc1cc(C)c2nc(Nc3nc(-c4ccccc4)cc(=O)[nH]3)nc(C)c2c1 | 4% | 1% | 1.7µM* | ? | 9% | /
CCC(N)(C(=O)O)c1ccc(C(=O)O)cc1 (stereo not drawn) | / | / | / | / | / | -2%
Cc1cc(=O)oc2c1ccc1oc(/C(=N/O)c3ccccc3)c(C)c12 | -11% | -13% | -1% | 16µM* | -8% | /
Cc1ccc(NC(=O)c2ccc(CSc3nnc(C)s3)cc2)cc1 | 11% | 1.6µM* | 1.5µM* | ? | 1.1µM* | ?
CCc1ccc(C(=O)COC(=O)CNC(=O)C2CCCCC2)cc1 | 3% | 25% | 0.85µM* | ? | -1% | /
COc1ccc(OC)c(-c2noc(N3CCN(c4ccc(C(C)=O)cc4)CC3)n2)c1 | / | / | -1% | / | / | /
